Experimental data from the supplement of paper PMC6411743.
± gives the standard deviation of the averaged measurements. About 6,500 targets were measured; listed, in parts, are those with the largest changes and a random draw of the rest.

How the values were obtained:
Test in all cases: NP40-soluble protein abundance relative to vehicle (solubility fold change) (ratio); higher = more soluble protein in presence of ATP
[1] = target: T1, UniProt O95983|O95983-2|K7EIE8
T1 sequence (whole entry): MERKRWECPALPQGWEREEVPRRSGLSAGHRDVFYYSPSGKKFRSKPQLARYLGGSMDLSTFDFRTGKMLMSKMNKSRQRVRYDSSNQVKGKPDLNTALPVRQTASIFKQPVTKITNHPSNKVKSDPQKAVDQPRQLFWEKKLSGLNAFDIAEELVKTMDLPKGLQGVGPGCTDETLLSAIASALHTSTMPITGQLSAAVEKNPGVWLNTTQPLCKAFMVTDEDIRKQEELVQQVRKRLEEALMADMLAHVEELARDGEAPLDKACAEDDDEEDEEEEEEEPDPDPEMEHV
Method in brief: (§1)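 Values are fold changes against the detergent-processed vehicle, based on vsn-normalised intensities. Jurkat crude lysate was treated at eight concentrations from 0.1 to 10 mM (10 min at room temperature, then 3 min at 37 °C), solubilised with 0.8% NP40 and benzonase, ultracentrifuged and analysed by TMT-labelled LC-MS/MS over three independent experiments.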

[2] = target: T2, UniProt P11177|P11177-2
T2 sequence (whole entry): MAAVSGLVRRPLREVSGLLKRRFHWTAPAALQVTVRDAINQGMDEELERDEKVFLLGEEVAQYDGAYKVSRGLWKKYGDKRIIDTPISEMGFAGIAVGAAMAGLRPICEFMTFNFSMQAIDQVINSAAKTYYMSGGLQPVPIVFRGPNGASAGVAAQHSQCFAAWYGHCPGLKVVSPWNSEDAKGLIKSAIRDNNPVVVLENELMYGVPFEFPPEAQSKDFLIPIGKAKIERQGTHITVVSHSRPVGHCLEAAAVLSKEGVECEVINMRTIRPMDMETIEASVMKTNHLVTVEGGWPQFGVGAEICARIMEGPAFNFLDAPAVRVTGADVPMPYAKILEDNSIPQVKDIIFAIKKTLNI
Method in brief: as §1

[3] = target: T3, UniProt P29728-2|A0A087X0V5|P29728
T3 sequence (whole entry): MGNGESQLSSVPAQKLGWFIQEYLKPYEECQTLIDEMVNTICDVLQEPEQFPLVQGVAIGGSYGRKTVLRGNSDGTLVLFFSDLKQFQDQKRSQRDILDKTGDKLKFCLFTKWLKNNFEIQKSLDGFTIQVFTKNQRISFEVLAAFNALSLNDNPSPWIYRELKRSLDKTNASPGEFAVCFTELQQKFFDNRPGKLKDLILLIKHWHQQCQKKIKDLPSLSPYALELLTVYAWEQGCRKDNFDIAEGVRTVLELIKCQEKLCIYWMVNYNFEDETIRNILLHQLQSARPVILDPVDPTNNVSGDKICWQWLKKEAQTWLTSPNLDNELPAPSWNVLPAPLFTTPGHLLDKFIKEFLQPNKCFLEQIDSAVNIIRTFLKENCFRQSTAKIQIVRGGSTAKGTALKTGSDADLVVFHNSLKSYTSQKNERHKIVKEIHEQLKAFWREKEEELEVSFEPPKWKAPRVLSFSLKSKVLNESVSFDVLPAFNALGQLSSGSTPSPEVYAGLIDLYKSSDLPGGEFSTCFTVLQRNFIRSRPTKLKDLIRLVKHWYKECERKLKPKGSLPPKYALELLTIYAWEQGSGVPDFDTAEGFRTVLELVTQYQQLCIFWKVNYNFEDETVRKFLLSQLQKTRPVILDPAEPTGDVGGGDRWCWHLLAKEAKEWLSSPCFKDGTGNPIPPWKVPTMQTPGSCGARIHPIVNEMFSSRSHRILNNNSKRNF
Method in brief: as §1

[4] = target: T4, UniProt P52594|P52594-2|P52594-3|P52594-4
T4 sequence (whole entry): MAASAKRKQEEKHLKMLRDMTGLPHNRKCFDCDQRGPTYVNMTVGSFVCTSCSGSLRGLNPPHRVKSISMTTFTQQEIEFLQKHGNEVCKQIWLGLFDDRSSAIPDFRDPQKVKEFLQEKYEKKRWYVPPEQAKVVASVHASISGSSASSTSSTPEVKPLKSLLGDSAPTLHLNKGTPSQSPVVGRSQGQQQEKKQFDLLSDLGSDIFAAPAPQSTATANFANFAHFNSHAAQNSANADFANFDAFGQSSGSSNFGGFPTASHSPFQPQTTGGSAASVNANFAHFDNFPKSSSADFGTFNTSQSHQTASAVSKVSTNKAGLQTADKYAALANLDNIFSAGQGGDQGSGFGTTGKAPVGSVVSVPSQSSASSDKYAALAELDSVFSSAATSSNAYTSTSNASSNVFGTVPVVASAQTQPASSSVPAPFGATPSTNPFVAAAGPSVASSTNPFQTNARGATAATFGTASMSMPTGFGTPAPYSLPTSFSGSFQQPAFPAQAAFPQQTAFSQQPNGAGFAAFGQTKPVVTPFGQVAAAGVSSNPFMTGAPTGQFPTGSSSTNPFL
Method in brief: as §1

[5] = target: T5, UniProt P52757|P52757-9
T5 sequence (whole entry): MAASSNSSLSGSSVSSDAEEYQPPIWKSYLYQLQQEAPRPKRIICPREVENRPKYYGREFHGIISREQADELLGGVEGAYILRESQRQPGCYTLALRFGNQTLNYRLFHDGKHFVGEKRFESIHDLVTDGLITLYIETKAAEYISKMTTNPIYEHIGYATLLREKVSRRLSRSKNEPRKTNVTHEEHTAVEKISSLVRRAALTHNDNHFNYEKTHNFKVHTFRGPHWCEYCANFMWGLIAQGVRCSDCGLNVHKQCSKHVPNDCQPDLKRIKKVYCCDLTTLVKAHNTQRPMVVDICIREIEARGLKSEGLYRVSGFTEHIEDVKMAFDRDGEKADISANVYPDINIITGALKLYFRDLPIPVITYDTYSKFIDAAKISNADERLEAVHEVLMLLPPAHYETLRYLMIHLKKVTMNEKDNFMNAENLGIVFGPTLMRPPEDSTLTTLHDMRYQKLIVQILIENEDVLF
Method in brief: as §1

[6] = target: T6, UniProt Q02040
T6 sequence (whole entry): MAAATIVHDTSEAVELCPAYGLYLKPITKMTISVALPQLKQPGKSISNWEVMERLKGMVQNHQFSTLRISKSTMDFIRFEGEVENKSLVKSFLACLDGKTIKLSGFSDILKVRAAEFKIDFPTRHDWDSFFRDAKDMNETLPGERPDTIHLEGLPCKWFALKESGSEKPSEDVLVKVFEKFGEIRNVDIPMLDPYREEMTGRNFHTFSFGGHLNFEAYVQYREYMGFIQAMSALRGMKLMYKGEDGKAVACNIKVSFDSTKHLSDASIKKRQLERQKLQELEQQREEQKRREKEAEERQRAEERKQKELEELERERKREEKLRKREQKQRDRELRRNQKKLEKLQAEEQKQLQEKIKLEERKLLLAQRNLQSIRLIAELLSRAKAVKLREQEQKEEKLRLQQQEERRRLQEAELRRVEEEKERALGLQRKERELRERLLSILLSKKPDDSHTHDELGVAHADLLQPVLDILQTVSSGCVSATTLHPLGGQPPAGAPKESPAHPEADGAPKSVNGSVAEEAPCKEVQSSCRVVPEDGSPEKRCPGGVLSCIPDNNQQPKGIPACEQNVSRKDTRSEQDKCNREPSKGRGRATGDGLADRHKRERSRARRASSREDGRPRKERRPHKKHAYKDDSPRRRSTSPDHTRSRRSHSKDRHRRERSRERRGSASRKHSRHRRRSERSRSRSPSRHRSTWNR
Method in brief: as §1

[7] = target: T7, YWHAZ (UniProt P63104)
T7 sequence (whole entry): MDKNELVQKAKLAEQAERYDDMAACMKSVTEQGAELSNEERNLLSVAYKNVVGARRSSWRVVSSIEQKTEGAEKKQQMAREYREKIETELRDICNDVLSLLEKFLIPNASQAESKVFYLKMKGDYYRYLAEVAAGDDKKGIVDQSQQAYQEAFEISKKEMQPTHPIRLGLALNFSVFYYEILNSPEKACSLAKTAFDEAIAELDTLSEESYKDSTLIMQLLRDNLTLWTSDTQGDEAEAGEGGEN
Method in brief: as §1

Nc1ncnc2c1ncn2[C@@H]1O[C@H](COP(=O)(O)OP(=O)(O)OP(=O)(O)O)[C@@H](O)[C@H]1O [adenosine triphosphate]
NP40-soluble protein abundance ([1]; concentration: 6mM): 1.02 ± 0.16 | NP40-soluble protein abundance ([1]; concentration: 8mM): 1.01 ± 0.065 | NP40-soluble protein abundance ([1]; concentration: 10mM): 0.92 ± 0.082 | NP40-soluble protein abundance ([2]; concentration: 1mM): 1.14 ± 0.069 | NP40-soluble protein abundance ([2]; concentration: 2mM): 1.04 ± 0.041 | NP40-soluble protein abundance ([2]; concentration: 4mM): 1 ± 0.05 | NP40-soluble protein abundance ([2]; concentration: 6mM): 1.02 ± 0.18 | NP40-soluble protein abundance ([2]; concentration: 8mM): 1.05 ± 0.14 | NP40-soluble protein abundance ([2]; concentration: 10mM): 1.02 ± 0.12 | NP40-soluble protein abundance ([3]; concentration: 1mM): 1.73 ± 0.11 | NP40-soluble protein abundance ([3]; concentration: 2mM): 1.65 ± 0.019 | NP40-soluble protein abundance ([3]; concentration: 4mM): 1.7 ± 0.046 | NP40-soluble protein abundance ([3]; concentration: 6mM): 1.55 ± 0.12 | NP40-soluble protein abundance ([3]; concentration: 8mM): 1.74 ± 0.042 | NP40-soluble protein abundance ([3]; concentration: 10mM): 1.68 ± 0.047 | NP40-soluble protein abundance ([4]; concentration: 1mM): 0.945 ± 0.033 | NP40-soluble protein abundance ([4]; concentration: 2mM): 0.961 ± 0.012 | NP40-soluble protein abundance ([4]; concentration: 4mM): 0.963 ± 0.019 | NP40-soluble protein abundance ([4]; concentration: 6mM): 0.987 ± 0.037 | NP40-soluble protein abundance ([4]; concentration: 8mM): 0.93 ± 0.052 | NP40-soluble protein abundance ([4]; concentration: 10mM): 0.918 ± 0.033 | NP40-soluble protein abundance ([5]; concentration: 1mM): 0.952 ± 0.13 | NP40-soluble protein abundance ([5]; concentration: 2mM): 0.971 ± 0.14 | NP40-soluble protein abundance ([5]; concentration: 4mM): 1 ± 0.23 | NP40-soluble protein abundance ([5]; concentration: 6mM): 0.948 ± 0.094 | NP40-soluble protein abundance ([5]; concentration: 8mM): 0.989 ± 0.091 | NP40-soluble protein abundance ([5]; concentration: 10mM): 0.983 ± 0.12 | NP40-soluble protein abundance ([6]; concentration: 1mM): 1.4 ± 0.24 | NP40-soluble protein abundance ([6]; concentration: 2mM): 1.56 ± 0.34 | NP40-soluble protein abundance ([6]; concentration: 4mM): 1.8 ± 0.45 | NP40-soluble protein abundance ([6]; concentration: 6mM): 2.02 ± 0.41 | NP40-soluble protein abundance ([6]; concentration: 8mM): 2.19 ± 0.54 | NP40-soluble protein abundance ([6]; concentration: 10mM): 2.43 ± 0.62 | NP40-soluble protein abundance ([7]; concentration: 1mM): 0.892 ± 0.2 | NP40-soluble protein abundance ([7]; concentration: 2mM): 0.94 ± 0.045 | NP40-soluble protein abundance ([7]; concentration: 4mM): 0.896 ± 0.025 | NP40-soluble protein abundance ([7]; concentration: 6mM): 0.918 ± 0.17 | NP40-soluble protein abundance ([7]; concentration: 8mM): 0.8927 ± 0.0068 | NP40-soluble protein abundance ([7]; concentration: 10mM): 0.819 ± 0.066
